Screening data: PubChem, National Center for Advancing Translational Sciences (NCATS)
KB-3-1 tox = KB-3-1 parental cell cytotoxicity | KB-3-1 viability, CellTiter-Glo ATP luminescence, 72 h | Potency, µM (doses to about 46.1 µM), usual class: cytotoxic | hit rate 1.4% among 400,000 | AID 1347075; further: on the % scale 0 is the no-effect control and ±100 the full control effect; nearly all actives have a fitted effect of over 60% in size
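Using CellTiter-Glo luminescence, growth of non-resistant KB-3-1 adenocarcinoma cells is assessed 72 h after pin-tool compound addition at 37 °C. Normalized responses across the concentration series yield fitted curves.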
MCF10A rerep = induces DNA re-replication in MCF 10a normal breast cells | MCF 10A DNA re-replication, Hoechst nuclear intensity, 48 h | Potency, µM (top dose mostly 46.1 µM), for inactives: at the top dose activity, positive = re-replication, actives largely listed as activators | hit rate 2.9% among 350,000; further: % of control where 0% means no effect; nearly all actives have a fitted effect of over 50% in size
HT1080-NT tox = kills 2HG-producing HT-1080-NT fibrosarcoma cells | HT-1080-NT fibrosarcoma viability, CellTiter-Glo ATP luminescence, 48 h | Potency, µM (highest dose often 46.1 µM), inactives show top-dose activity, negative = less viability, most hits filed as cytotoxic | hit rate 1.6% among 360,000;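 further: NT is the 2HG producing partner of a matched IDH1 knockdown line; 0% = DMSO-treated cells and -100% = media-only wells without cells; nearly all actives have a fitted effect of over 55% in size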
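HT-1080-NT fibrosarcoma cells (2HG-overproducing), 750 cells/well in RPMI with 5% FBS, dosed after 2 h and incubated 48 h at 37C. CellTiter-Glo luminescence normalized to DMSO and no-cell wells; concentration-response curves fitted and classed.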
SW480 rerep = inducers of DNA re-replication in SW480 colon cancer cells; hit rate 1.8% among 340,000; Potency, µM (top dose mostly 46.1 µM), without a hit: at the highest dose re-replication activation, hits mostly activators; SW480 DNA re-replication, Hoechst DNA content imaging, 48 h; further: % of control where 0% means no effect; nearly all actives have a fitted effect of over 55% in size
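Per well, 250 cells were exposed to pinned compound for 48 hr. Nuclear DNA was visualised with Hoechst (40 min, 37 C) and total object intensity recorded by fluorescence scanning.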
KB-V1 cytotox = kills drug-selected multidrug resistant KB-V1 cells | KB-V1 MDR cells viability, CellTiter-Glo, 72 h | Potency, µM (doses to about 46.1 µM), most hits filed as cytotoxic | hit rate 3.4% among 400,000; further: on the % scale 0 is the no-effect control and ±100 the full control effect; nearly all actives have a fitted effect of over 60% in size
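Luminescent ATP read-out (CellTiter-Glo, 10 min) measures survival of drug-selected KB-V1 MDR cells after 72 h, 37 degrees C compound exposure. Medium: phenol-red-free DMEM, 10% FBS. Values from fitted concentration-response curves.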
HT1080 IDH1KD tx = toxicity to HT-1080 IDH1 knockdown cells (counter line); HT-1080 IDH1 knockdown viability, ATP luminescence, 48 h; Potency, µM (titrated, usually from 46.1 µM), inactives show top-dose activity, negative = toxicity, hits mostly cytotoxic; hit rate 2% among 360,000; AID 686971;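 further: 0% = DMSO wells and -100% = cell-free medium wells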
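Using the IDH1-knockdown HT-1080 line run in the same batch and compound series as the NT line, viability after 48 h at 37 °C was determined by CellTiter-Glo luminescence and expressed as % activity.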
* hit, by the source's call; i = inactive; ? = inconclusive; · = not tested or not shown; ! = a repeat was not active; [ ] = remark or other dose. This is a sample that favours compounds with a hit; in the whole collection about 8% have one here. The call rests on the fitted dose curve; in most records, active means well fitted curve in the direction sought with a large enough effect; inconclusive means small, poorly fitted or top-dose-only effect, or another doubt; inactive means no such curve, though single readings can be large; an effect the other way counts as inactive or inconclusive. Potency means the concentration at half of the fitted maximal effect.

SMILES	KB-3-1 tox	MCF10A rerep	HT1080-NT tox	SW480 rerep	KB-V1 cytotox	HT1080 IDH1KD tx
COc1ccc(NC(=O)CCCSc2nc(-c3ccco3)cc(C(F)(F)F)n2)cc1	i	·	·	·	i	·
Cc1ccc(CCNC(=O)Cn2ncc3c(=O)oc4ccccc4c32)cc1	i	·	·	·	?	·
NCC12CC3CC(C1)CC(c1ccc(Cl)cc1)(C3)C2	i	?	23µM*	6%	?	?
COc1cc(Nc2nc3ccccc3c3nnc(C)n23)cc(OC)c1	i	·	·	·	i	·
CN(C)/C(CN1CCOCC1)=C1\N=C(c2ccccc2)OC1=O	i	-4%	3%	-7%	16µM*	7%
CCCNC(=O)c1nnsc1S(=O)c1ccc(Cl)cc1 (centres undefined)	?	3.3µM*	18µM*	23µM*	i	16µM*
O=S1(=O)c2ccccc2N(Cc2ccccc2Cl)c2ccccc21	i	·	·	·	i	·
Cc1ccc(NC(=O)CCNS(=O)(=O)c2cc(Br)cnc2N)cc1Cl	?	18µM*	-9%	7%	13µM*	-21%
CN(CC(=O)Nc1ccccc1C(F)(F)F)C(=O)COc1ccccc1Cc1ccccc1	i	11%	7%	?	8.2µM*	-12%
C=C1C(=O)CC2=C1[C@](Cc1ccc(F)cc1)(C(=O)OC)N(C(=O)c1ccccc1)C2	?	·	?	·	i	?
COc1ccc2nc(N/C(N)=N/C(=S)Nc3ccccc3)nc(C)c2c1	?	13%	-7%	3%	9.2µM*	0%
COc1ccc(NS(=O)(=O)c2ccc(NC(=S)NC(=O)C(C)C)cc2)cc1	i	15%	-12%	7%	i	0%
O=C(CC1N=C2c3ccccc3N=C(SCc3ccccc3F)N2C1=O)NCc1ccc2c(c1)OCO2 (centres undefined)	i	·	·	·	i	·
CCc1ccccc1NC(=O)CC(c1ccc(OC)cc1)n1cccc1 (centres undefined)	i	?	3%	-52%	7.3µM*	3%
CCCNC(=O)Cn1nc(-c2ccc(F)cc2)c2cnc3ccc(F)cc3c21	i	·	·	·	i	·
Cc1noc2ncnc(N3CCN(c4cccc(Cl)c4)CC3)c12	?	?	-20%	-2%	i	-21%
COC(=O)C1=C(c2ccccc2)c2ccccc2S(=O)(=O)N1CC(=O)Nc1ccc(OC)cc1OC	i	·	·	·	i	·
Cc1ccc(OCCCC(=O)Nc2ccc(Cl)c(S(=O)(=O)N3CCOCC3)c2)cc1	15µM*	?	-20%	?	7.3µM*	-21%
N#Cc1c(N2CCN(c3ccc([N+](=O)[O-])cc3)CC2)[n+](=O)c2ccc(Cl)cc2n1[O-]	?	?	10%	8.2µM*	?	-1%
Cc1ccc(N2C(=O)CCSC23C(=O)N(Cc2ccccc2)c2ccccc23)cc1F (centres undefined)	i	·	·	·	?	·
O=C(C[N+]12CN3CN(CN(C3)C1)C2)c1ccc(Cl)cc1	i	·	·	·	i	·
c1ccc(COc2cccc(-c3cc4nc(NCc5cccs5)ccn4n3)c2)cc1	?	·	?	·	?	7.3µM*
CCc1ccc(C(=O)c2cn(CC(=O)Nc3cc(OC)ccc3OC)c3ccc(Cl)cc3c2=O)cc1	i	·	·	·	i	·
Cc1ccc(-c2nnc(NC(=O)c3ccco3)s2)cc1	i	-15%	25%	-13%	i	17%
COc1ccc(N=C2S/C(=C\c3ccc(Cl)c([N+](=O)[O-])c3)C(=O)N2CCN(C)C)cc1	i	?	?	-6%	i	21µM*
SMILES	KB-3-1 tox	MCF10A rerep	HT1080-NT tox	SW480 rerep	KB-V1 cytotox	HT1080 IDH1KD tx
CC(=O)/C(N=Nc1ccc(SC(F)F)cc1)=C(\C)O	i	?	1%	8.2µM*	i	0%
O=C(OCC(=O)c1c[nH]c2ccccc12)c1cc2ccccc2cc1O	i	12µM*	-22%	15%	?	-27%
CCOc1ccccc1-c1cc(C(=O)N/N=C/c2cccnc2)c2ccccc2n1	i	17%	-26%	5%	i	-18%
CCc1nn2c(=O)cc(COC(=O)Cc3ccccc3)nc2s1	i	·	·	·	i	·
CCOc1ccc(CCNC(=O)c2c3c(nc4ccccc24)C(=O)N(C2CCCCC2)C3)cc1	i	·	·	·	i	·
COc1ccc(C(=O)N2CCOC2CNC(=O)C(=O)NCc2ccc(C)cc2)cc1 (centres undefined)	i	·	3%	·	?	2%
Cc1ccc(-c2csc(Cc3nc(-c4ccc5c(c4)CCC(=O)N5)cs3)n2)cc1	i	7%	?	3%	?	-5%
COc1ccc(CCC(=O)Nc2cc(Cl)ccc2OC)cc1	i	?	-24%	?	21µM*	-11%
COc1ccc(/C=C(\C#N)C(=O)OCC(=O)NCc2ccccc2OC)cc1	i	-1%	-10%	-42%	i	-23%
COc1cccc(CN(C)C(=O)c2cc(COc3c(F)cccc3F)on2)c1	i	-7%	30%	-4%	i	24%
COc1ccc(COc2ccccc2C(=O)NCc2ccccc2)cc1F	i	?	-2%	12%	15µM*	-16%
CCNC(=O)CSc1nnc(-c2ccccc2)n1-c1ccc(OCC)cc1	i	-1%	13%	1%	18µM*	2%
N#CCc1ccc(OCCCN2CCC(C(O)(c3ccccc3)c3ccccc3)CC2)cc1	?	·	21µM*	·	18µM*	?
O=C(C1CCCCC1)N1C[C@H](n2cc(-c3ccc(F)cc3)nn2)[C@@H](O)C[C@@H]1c1ccccc1	i	·	4%	·	i	-1%
CCOC(=O)c1cc(S(=O)(=O)N2CCN(c3ccc(F)cc3)CC2)[nH]n1	i	·	·	·	i	·
CCOCCCn1c(=N)c(S(=O)(=O)c2ccc(C)cc2)cc2c(=O)n3ccccc3nc21	i	·	·	·	?	·
CCc1ccc2oc(C(=O)N3CCN(c4ccccc4OC)CC3)cc(=O)c2c1	18µM*	12µM*	?	?	23µM*	13µM*
CCOc1cc(/C=C2/C(=O)ON=C2C)ccc1OCc1ccc(F)cc1	i	?	-3%	18µM*	i	7%
CSc1cccc(NC(=O)c2ccc3c(c2)CCCN3S(C)(=O)=O)c1	i	·	·	·	?	·
Cc1c(C(=O)Nc2cccc(Cl)c2)oc2ccc(S(=O)(=O)N3CCC4(CC3)OCCO4)cc12	?	5.8µM*	-3%	3.7µM*	4.1µM*	-2%
